Assay outcomes deposited in PubChem BioAssay by several laboratories.
tim10-1 inh – inhibits growth of tim10-1 mutant yeast. actives 2.2% (n = 330,000). AID 463190. S. cerevisiae tim10-1 ts strain growth, BacTiter-Glo, 24 h. inhibition, % at 20 µM;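 active = inhibition of at least 40%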;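 note: mutant grown at 25 °C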
tim23-1 inh – growth inhibitors of tim23-1 mutant yeast | S. cerevisiae tim23-1 growth, BacTiter-Glo luminescence, 24 h | inhibition, % at 20 µM | actives 1.3% (n = 330,000) | AID 463212;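 active = growth inhibition of the mutant yeast at or above 50%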;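 note: temperature-sensitive mutant grown at 25 °C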
NLRP3 yeast inh – blocks the NALP3 inflammasome reconstituted in yeast. Yeast reconstituted NLRP3/ASC/caspase-1, beta-gal luminescence, 24 h. inhibition, % at 10 µM. actives 0.39% (n = 330,000). AID 2825;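 active = inhibition of 50% or more; inactive = inhibition below 50%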
SKKanGAS inh – inhibitors of SKKanGAS S. pyogenes growth in kanamycin (SK-promoter or general growth effect). BacTiter-Glo, 6 h. inhibition, % at 7.5 µM. actives 1.3% (n = 300,000). AID 1662;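 active = mean replicate score, as percent of positive control median, at least 50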;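 note: strain carries kanamycin resistance gene driven by streptokinase promoter and grows in 40 µg/ml kanamycin; loss of luminescence reflects streptokinase promoter inhibition or plain growth inhibition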
TIM10 inh – growth inhibitors of TIM10 yeast strain; inhibition, % at 10 µM; actives 1.4% (n = 330,000); S. cerevisiae TIM10 strain growth, BacTiter-Glo luminescence, 24 h;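 active = inhibition of 40% or more at the single tested concentration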;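 note: wild-type TIM10 isogenic control strain grown at permissive 25 °C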
PfHsp90 yeast 2 – growth inhibition of yeast expressing Plasmodium Hsp90; S. cerevisiae expressing PfHsp90, BacTiter-Glo ATP, 48 h; yeast lacking PDR1 and PDR3 efflux regulators; inhibition, % at 9.4 µM; actives 0.32% (n = 310,000); AID 504621;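 active = every replicate shows inhibition above about 80%, whatever the replicate mean, limit read from the data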
NALP3 yeast conf – confirmation of NALP3 inhibitors in yeast; shares compounds with NLRP3 yeast inh; yeast expressing human NALP3, luminescence; inhibition, % at 10 µM; actives 81% (n = 1,300); in the data active = inhibition above about 48%
Casp1-ASC yeast – counter-screen for NALP3 inhibitors: yeast caspase-1-ASC; shares compounds with NLRP3 yeast inh; yeast expressing Caspase-1-ASC, luminescence counter screen; inhibition, % at 10 µM; actives 66% (n = 1,000); AID 488784
NALP3 retest – yeast NALP3 inhibition, confirmed on retest | shares compounds with NLRP3 yeast inh | yeast expressing human NALP3, luminescence read-out | inhibition, % at 10 µM | actives 53% (n = 1,000)
tim10-1 conf – tim10-1 yeast growth inhibition, confirmed; actives 56% (n = 7,400); S. cerevisiae tim10-1 ts strain growth, BacTiter-Glo, 24 h; shares compounds with tim10-1 inh; AID 463213; inhibition, % at 20 µM;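 active = inhibition of yeast growth at or above a set limit in either of two repeat tests at 20 µM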;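 note: tim10-1 mutant grown at permissive 25 °C to find synthetic lethal compounds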
TIM10 conf – confirmation of TIM10 yeast growth inhibitors. inhibition, % at 10 µM. S. cerevisiae tim10 strain growth, BacTiter-Glo luminescence, 24 h. shares compounds with TIM10 inh. actives 63% (n = 4,600);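 active = inhibition of yeast growth at or above a set limit in either of two replicates at 10 µM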; note: this counterscreen used the strain with wild-type TIM10
A number is an active result; - = inactive; . = not tested or not shown. Hits are enriched below; roughly 4.6% of the tested compounds scored in any of these assays. Cut-off read from the data, not from the text of the source, unless noted: active = inhibition above about 50%; inactive = the rest.

SMILES	tim10-1 inh	tim23-1 inh	NLRP3 yeast inh	SKKanGAS inh	TIM10 inh	PfHsp90 yeast 2	NALP3 yeast conf	TIM10 conf	others
O=C(OCC(=O)c1c[nH]c2ccccc12)c1ccc([N+](=O)[O-])s1	40	-	84	-	73	110	91	84	Casp1-ASC yeast=86;NALP3 retest=92;tim10-1 conf=53
COc1ccc(N2CCN(C(=O)Nc3cccc(C(F)(F)F)c3)CC2)cc1	55	-	-	-	49	-	-	-	tim10-1 conf=41
Cc1nc(-c2ccc(NC(=O)C3CCCCC3)cc2)cs1	-	-	-	-	-	-	.	.
CC1CCCN(CCCN2C(=O)C3C(C(=O)Nc4ccc(Cl)cc4)C4C=CC3(O4)C2C(=O)NC2CCCCC2)C1 (centres undefined)	-	-	-	-	-	-	.	.
Cn1c(=O)c(C(=O)NNC(=O)c2ccc(Br)cc2)c(O)c2ccccc21	-	-	60	92	64	-	78	59
COc1ccc(CCNC(=S)NC2CCN(Cc3ccccc3)CC2)cc1OC	-	-	-	-	-	-	.	.
CCOC(=O)C1CCN(C(=O)Cc2ccccc2OC)CC1	-	-	-	-	-	-	.	.
Cc1ccc(S(=O)(=O)NCCOc2cc(C)ccc2C)cc1	-	-	-	-	-	-	.	.
CCN(CC)Cc1ccc(OC)c(Cl)c1	-	-	-	-	-	.	.	.
O=C(NCCCN1CCOCC1)c1c(O)c2cc(Br)cc(Br)c2[nH]c1=O	51	-	63	.	67	-	81	74	Casp1-ASC yeast=-;NALP3 retest=-;tim10-1 conf=47
O=C1CSC(=Nc2ccccc2Cl)N1	-	-	-	-	-	.	.	.
COc1ccccc1N1CCN(C(=O)c2cc(-c3ccc(F)cc3)on2)CC1	-	-	-	-	-	-	.	.
CC1CC1C(=O)Nc1ccc(-c2ccccc2)cc1 (centres undefined)	-	-	51	-	43	-	64	36
COc1ccccc1NC(=O)CSCc1ccc([N+](=O)[O-])cc1	-	-	65	-	50	-	60	-	Casp1-ASC yeast=59;NALP3 retest=51
Cc1ccc(O)c(NC(=O)C2CC(c3cccc(Br)c3)=NO2)c1 (centres undefined)	-	-	-	-	-	-	.	.
Cc1ccc2c(c1)sc(=NC(=O)c1cccs1)n2C	-	-	58	-	59	-	-	60	Casp1-ASC yeast=-;NALP3 retest=-
Cc1cc(C)n(-c2cc(C(C)(C)C)nc3c(-c4ccc(Cl)cc4)cnn23)n1	-	-	-	-	-	-	.	.	tim10-1 conf=-
O=c1oc(-c2ccc([N+](=O)[O-])cc2)nc2ccccc12	-	-	-	-	-	-	.	.
O=CC1=C(c2ccccc2)Oc2ccccc2O1	-	-	68	-	78	-	64	79	Casp1-ASC yeast=75;NALP3 retest=85
Cc1nnc(SCC(=O)N2CCC(c3noc4ccc(F)cc34)CC2)s1	-	-	-	-	-	.	.	.
CCC(C)(C)n1nnnc1C(c1cccs1)N1CCc2ccccc21 (centres undefined)	-	-	-	-	50	-	-	34
COc1ccc(NC(=O)c2c(N)cnn2C)cc1	-	-	-	-	-	-	.	.
COc1cc(CNCCc2ccccc2)ccc1OCc1ccc(Cl)nc1	-	-	50	-	55	-	-	-	Casp1-ASC yeast=-;NALP3 retest=51
CC(C)(C)C(=O)/C(=C\c1ccc([N+](=O)[O-])cc1)n1cncn1	-	-	74	-	61	.	65	-
Fc1ccc(CSc2nnc(-c3cnccn3)n2Cc2ccco2)cc1	-	-	-	-	41	.	-	-
